Consider 31 molecules from ChEMBL document CHEMBL3433997, “St. Jude Leishmania screening dataset” (2016).

Common to all, as to format: functional
The target in assay [1] is Solute carrier family 2, facilitated glucose transporter member 1 (Homo sapiens) (UniProt P11166). As to the kind of experiment: ST_JUDE_LEISH: Cytotoxicity at 2uM final concentration against transgenic Leishmania Mexicana promastigotes LmGLUT1 that are glucose transport deficient and complemented with the human glucose transporter GLUT1. Activity is measured by DNA content using SYBR green in vitro.
Sequence of Solute carrier family 2, facilitated glucose transporter member 1 (Homo sapiens) (P11166 whole entry): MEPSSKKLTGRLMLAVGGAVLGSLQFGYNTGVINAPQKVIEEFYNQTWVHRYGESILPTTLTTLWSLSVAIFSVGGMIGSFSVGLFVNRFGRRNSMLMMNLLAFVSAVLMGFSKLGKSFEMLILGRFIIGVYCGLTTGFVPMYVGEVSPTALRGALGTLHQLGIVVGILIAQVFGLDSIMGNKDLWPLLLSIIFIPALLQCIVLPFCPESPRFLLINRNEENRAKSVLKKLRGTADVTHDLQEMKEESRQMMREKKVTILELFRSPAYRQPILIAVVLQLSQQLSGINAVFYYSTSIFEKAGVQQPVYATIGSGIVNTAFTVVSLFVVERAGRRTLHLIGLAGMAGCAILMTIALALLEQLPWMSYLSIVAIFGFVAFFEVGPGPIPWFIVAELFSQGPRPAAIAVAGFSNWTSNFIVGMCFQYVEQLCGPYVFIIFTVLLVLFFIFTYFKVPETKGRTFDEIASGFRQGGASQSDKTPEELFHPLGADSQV

Assay [2] addresses Hexose transporter 1 (Plasmodium falciparum) (UniProt O97467). As to the kind of experiment: ST_JUDE_LEISH: Cytotoxicity at 2uM final concentration against transgenic Leishmania Mexicana promastigotes LmPfHT that are glucose transport deficient and complemented with the Plasmodium falciparum hexose transporter. Activity is measured by DNA content using SYBR green in vitro.
Assay [3] addresses Glucose transporter (Leishmania mexicana) (UniProt O61059). As to the kind of experiment: ST_JUDE_LEISH: Cytotoxicity at 2uM final concentration against transgenic Leishmania Mexicana promastigotes LmGT2 that are glucose transport deficient and complemented with the L. Mexicana glucose transporter 2. Activity is measured by DNA content using SYBR green in vitro.

On to `CCCCCCn1c(Sc2ccc(C#N)c([N+](=O)[O-])c2)nnc1-c1cccc(Cl)c1`, for which the inhibition (commonly the relative decrease from the control value, in per cent) in assay [1] is 3.22%; in assay [2] it was 9.17%; in assay [3], 0.88%.

For `O=[N+]([O-])c1cccc(-c2ccc(C=NNc3cc(N4CCCC4)nc(N4CCCC4)n3)o2)c1`, the inhibition in assay [1] amounted to 3.39%; in assay [2], 3.17%; in assay [3], 3.82%.

For `O=C(Nc1ccccc1Cl)N(Cc1cc(Cl)cc(Cl)c1)CC(O)COc1ccc(Cl)c(F)c1` (stereo not drawn), the inhibition in assay [1] was 2.94%; in assay [2], 2.72%; in assay [3], -2.7%.

As for `COc1ccc(-n2ccnc2SCC(=O)Nc2cc(C(F)(F)F)ccc2Cl)c(OC)c1`, the results for the inhibition in assay [1], in assay [2] and in assay [3] were 12.8%, 11.2% and 7.95%, respectively.

For `COc1ccc2nccc(N3CCN(CCNCc4ccc5c(n4)NC(=O)CS5)CC3)c2n1`, the inhibition in assay [1] was determined as 0.43%; in assay [2] it was 1.14%; in assay [3], 0.07%.

`N=C(NCCc1ccc(Cl)cc1)c1ccc(Cl)c(Cl)c1`: the values for the inhibition in assay [1], in assay [2] and in assay [3] were 2%, 2.64% and 1.15%, respectively.

Turning to `COc1c(CN2CCOCC2)cccc1-c1cc2c(-c3ccc(C(=O)O)c(C(C)C)c3)ccnc2[nH]1`, the inhibition in assay [1] amounted to 4.23%; in assay [2] it was 3.17%; in assay [3], 3.15%.

Take `CC(C)(C)OC(=O)NCCc1cccc(-c2c[nH]c3ncc(-c4cccc(NS(C)(=O)=O)c4)cc23)c1`: the inhibition in assay [1] is -0.22%; in assay [2] it was -2.71%; in assay [3], 7.65%.

As for `COc1ccc(Nc2c3ccc(Cl)cc3nc3ccc(OC)cc23)cc1`, the inhibition in assay [1] was found to be 2.45%; in assay [2] it was 4.25%; in assay [3], 0.01%.

As for `Cc1cc(C)c(CON2C(=N)N=C(N)NC2(C)C)cc1C`, the results for the inhibition in assay [1], in assay [2] and in assay [3] were -0.51%, -0.15% and -0.63%, respectively.

On to `N#Cc1ccc(N(CCOC(=O)c2ccc(Br)s2)Cc2ccccc2C(F)(F)F)cc1C(F)(F)F`, for which the inhibition in assay [1] was determined as 1.7%; in assay [2], 4.9%; in assay [3], 3.28%.

Take `Cc1ccc2c(=NN=Cc3cccc(F)c3)cc(C)[nH]c2c1`: the inhibition in assay [1] was determined as 7.16%; in assay [2], 7.52%; in assay [3], 6.18%.

Take `Cc1cn(CC(=O)Nc2cccc(-c3cccc(-c4nc5cc(C(F)(F)F)ccc5[nH]4)c3)c2)c(=O)[nH]c1=O`: the inhibition worked out at 9.16% in assay [1], 8.95% in assay [2] and 4.55% in assay [3].

As to `Cn1cccc1C(=O)C(=O)Nc1cccc(-c2ccc(-c3nc4cc(C(F)(F)F)ccc4[nH]3)cc2)c1`, the results for the inhibition in assay [1], in assay [2] and in assay [3] were 4%, 2.42% and -0.4%, respectively.

As to `O=C(CCCCCNC(=O)c1ccc(O)c(-c2ccc(Cl)c(Cl)c2)c1)NCCN1CCCC1`, the values for the inhibition in assay [1], in assay [2] and in assay [3] were 1.19%, 0.7% and 1.56%, respectively.

On to `COc1ccccc1N(C)CCNc1cc(C)nc(Nc2ccccc2)n1`, for which the inhibition in assay [1] stood at 11.5%; in assay [2], 8.65%; in assay [3] it was 5.05%.

Regarding `Cc1cc(N2CCC(NS(=O)(=O)c3ccccc3)CC2)nc(Nc2cccc(C#N)c2)n1`, the figures for the inhibition in assay [1], in assay [2] and in assay [3] were 44.5%, 41.9% and 45.6%, respectively.

In the case of `O=C(NCCCN1CCN(c2cccc(Cl)c2)CC1)c1ccc(-c2nc3cc(Cl)c(Cl)cc3[nH]2)cc1`, the inhibition in assay [1] is 11.3%; in assay [2] it was 8.6%; in assay [3] it was 13.7%.

Take `COc1ccc(CNCc2ccc(-c3cccc(-c4nc5cc(C(F)(F)F)ccc5[nH]4)c3)cc2)cc1`: the inhibition in assay [1] is -1.07%; in assay [2] it was -0.35%; in assay [3], -2.33%.

In the case of `C[C@H](Cc1ccc(OCCCCCOc2ccc(C[C@@H](C)NC[C@H](O)c3cccc(Cl)c3)cc2)cc1)NC[C@H](O)c1cccc(Cl)c1`, the inhibition worked out at 106% in assay [1], 104% in assay [2] and 107% in assay [3].

For the molecule `FC(F)(F)c1ccc2[nH]c(-c3ccc(-c4ccc(CN5CCN(c6cnccn6)CC5)cc4)cc3)nc2c1`, the inhibition in assay [1] worked out at 12.9%; in assay [2] it was 10.6%; in assay [3], 7.09%.

With `CNC(=O)/C=C/c1cc(NC(=O)Nc2ccnc3c(Br)cccc23)ccc1OC`, the results for the inhibition in assay [1], in assay [2] and in assay [3] were 3.51%, 2.22% and 0.98%, respectively.

As for `COc1cccc2cc(C(=O)N[C@@H](CC(C)C)C(=O)N[C@H](/C=N/NC(=O)Cc3cccnc3)CCc3ccccc3)oc12`, the inhibition in assay [1] stood at 3.03%; in assay [2], 5.36%; in assay [3], 1.75%.

As for `O=C(/C=C/c1ccc(Cl)c(Cl)c1)NCCCCCCN1CCCN(C(=O)Nc2ccc(Cl)c(C(F)(F)F)c2)CC1`, the inhibition in assay [1] was -1.95%; in assay [2] it was 0.9%; in assay [3], -1.22%.

For `CN1CCN=C1c1ccc(NC(=O)Nc2ccc(C3=NCCN3C)cc2)cc1`, the results for the inhibition in assay [1], in assay [2] and in assay [3] were 13%, 7.37% and 5.87%, respectively.

With `Oc1cccc(Nc2ccnc3cc(-c4nccs4)ccc23)c1`, the inhibition in assay [1] is -0.6%; in assay [2], 12.9%; in assay [3], 16.1%.

For the molecule `CN(C)CCOc1ccc(-n2c(-c3nonc3N)nc3cncc(-c4ccc(F)cc4)c32)cc1`, the inhibition in assay [1] was found to be 3.17%; in assay [2], 3.94%; in assay [3], 2.52%.

Consider `CC(Cc1ccc(NC(=O)c2ccc(CNCCc3ccccc3)cc2)cc1)NCCc1cccc(Cl)c1` (stereo not drawn), for which the values for the inhibition in assay [1], in assay [2] and in assay [3] were 68.9%, 36% and 4.52%, respectively.

Turning to `CCC(C)(C)c1ccc(OCCCC(=O)Nc2ccc(Cl)c([N+](=O)[O-])c2)c(C(C)(C)CC)c1`, the inhibition in assay [1] stood at 0.37%; in assay [2] it was 0.79%; in assay [3], 1.34%.

In the case of `O=C(Cc1ccccc1)NC1CCN(c2ccnc3cc(Cl)ccc23)C1` (stereo not drawn), the inhibition in assay [1] is 2.05%; in assay [2], 2.03%; in assay [3], 3.56%.

For the molecule `COc1ccccc1C1CCN(C2CCC(NC(=O)/C=C/c3cc(F)c(F)cc3F)CC2)CC1` (stereo not drawn), the inhibition in assay [1] was 2.17%; in assay [2], 2.98%; in assay [3], 2.21%.
